Some test systems named below: EKVX NSCLC; SN12C renal; UO-31 renal; TK-10 renal; ACHN renal; CAKI-1 renal; A498 renal; CCRF-CEM leukemia; MOLT-4 leukemia; SR leukemia.
Assay in all cases: NCI-60 one-dose screen, 48 h (100 = growth as untreated, 0 = no growth, -100 = all killed)
Common to all, as to details: 10 µM

The text below walks through data of PubChem BioAssay (NCI).

The panel holds about 83,000 compounds, 20% with a hit somewhere; the sample as a whole holds those more often.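 Results are percent growth after 48 hours of single-concentration exposure. 100 means growth as in untreated cells, lower positive values show inhibition; negative values down to -100 show cell death.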 Values without a mark were called inactive. Active and inactive are the calls of the source. The calls were made as follows: active = growth percent below 10; inactive = the rest.

In the case of `CC(C)(C)NC/C(=C\c1ccccc1)C(=O)c1ccccc1`, the growth with EKVX NSCLC is 24.7%; with SN12C renal, -45.8% (active); in the experiment on UO-31 renal, -83.3% (active); in the experiment with TK-10 renal, 0.816% (active); with ACHN renal it was -50.9% (active); in the experiment on CAKI-1 renal it was -7.54% (active). The growth is 64.4% in the experiment on A498 renal, 10.7% with CCRF-CEM leukemia, 10.3% in the experiment on MOLT-4 leukemia and -1.67% (active) with SR leukemia.

As to `COc1cc(/C=N/NC(=O)c2ccccc2Nc2ccnc(C(F)(F)F)c2)ccc1O`, the growth was 106% in the experiment with EKVX NSCLC; 122% in the experiment with SN12C renal; 98.1% in the experiment on UO-31 renal; 147% in the experiment on TK-10 renal; 111% with ACHN renal; -21.2% (active) in the experiment with CAKI-1 renal. Also, the growth with A498 renal is 116%; in the experiment with MOLT-4 leukemia it was -89.5% (active); in the experiment on SR leukemia, -48.1% (active).

Turning to `C[N+](C)(C)c1ncnc2nc[nH]c12`, the growth with EKVX NSCLC was 89.1%; in the experiment with SN12C renal it was 108%; in the experiment on UO-31 renal it was 84%; in the experiment on TK-10 renal, 103%; in the experiment with ACHN renal it was 91.1%; with CAKI-1 renal it was 83%. Moreover, the growth in the experiment on A498 renal was 98.3%; in the experiment on CCRF-CEM leukemia it was 102%; with MOLT-4 leukemia it was 98.6%; in the experiment on SR leukemia, 78.4%.

Regarding `COc1cc2c(cc1OC)N(CCO)C1=C(C(=O)OC1)C2c1ccc(Cl)c(Cl)c1` (stereo not drawn), the growth with EKVX NSCLC was 87%; in the experiment on SN12C renal it was 108%; in the experiment on UO-31 renal, 82.3%; with TK-10 renal, 98.7%; in the experiment with ACHN renal it was 107%; with CAKI-1 renal, 107%. The growth in the experiment on A498 renal was 89.3%; in the experiment with CCRF-CEM leukemia, 92.6%; in the experiment with MOLT-4 leukemia, 73.7%; with SR leukemia it was 86%.

As to `CCN(CC)CCCOCCCNc1cc(OC)cc2cccnc12`, the growth was 96.4% in the experiment with EKVX NSCLC; 87.7% with SN12C renal; 95.7% in the experiment on UO-31 renal; 137% in the experiment with TK-10 renal; 97.5% in the experiment on ACHN renal; 103% in the experiment on CAKI-1 renal. Moreover, the growth in the experiment on A498 renal was 72%; in the experiment with CCRF-CEM leukemia, 90.9%; in the experiment on MOLT-4 leukemia, 105%; with SR leukemia, 100%.

Take `CCOC(=O)CNC(=O)CCCCSc1ncnc2nc[nH]c12`: the growth in the experiment with EKVX NSCLC was 108%; in the experiment on SN12C renal, 99%; with UO-31 renal it was 96.5%; in the experiment with TK-10 renal it was 158%; in the experiment on ACHN renal it was 104%; with CAKI-1 renal, 96.1%. Moreover, the growth was 124% with A498 renal, 113% with CCRF-CEM leukemia, 101% with MOLT-4 leukemia and 90.6% in the experiment with SR leukemia.

On to `c1ccc([C@H]2CN3CCSC3=N2)cc1`, for which the growth in the experiment on EKVX NSCLC was 98.3%; in the experiment with SN12C renal, 109%; in the experiment on UO-31 renal, 88.2%; in the experiment on TK-10 renal, 112%; with ACHN renal, 107%; in the experiment on CAKI-1 renal, 93.6%. Also, the growth is 85% with A498 renal, 99.1% in the experiment on CCRF-CEM leukemia, 98.5% in the experiment on MOLT-4 leukemia and 103% in the experiment with SR leukemia.

As for `CN(C)CC(O)c1ccc2cc(Br)c3ccccc3c2c1` (stereo not drawn), the growth in the experiment on EKVX NSCLC is 58.5%; with SN12C renal, 53.9%; in the experiment with UO-31 renal it was 57.6%; in the experiment with TK-10 renal, 81.8%; in the experiment on ACHN renal, 17.2%; in the experiment with CAKI-1 renal, 73.1%. For the same compound, the growth was 23.9% with A498 renal, 57.9% in the experiment on CCRF-CEM leukemia, 31% in the experiment on MOLT-4 leukemia and 4.67% (active) in the experiment with SR leukemia.

Regarding `CC(=O)c1cc(Cl)ccc1O`, the growth was 108% in the experiment with EKVX NSCLC; 110% in the experiment on SN12C renal; 78.3% in the experiment with UO-31 renal; 98.9% in the experiment with TK-10 renal; 99.8% with ACHN renal; 107% in the experiment on CAKI-1 renal. For the same compound, the growth is 100% in the experiment on A498 renal, 101% in the experiment on MOLT-4 leukemia and 104% in the experiment on SR leukemia.

On to `O=C(/C=C/c1cc2ccccc2[nH]c1=O)c1ccc2c(c1)OCO2`, for which the growth in the experiment with EKVX NSCLC is 95.9%; in the experiment on SN12C renal, 93.5%; with UO-31 renal, 63.7%; in the experiment with TK-10 renal, 97.3%; in the experiment with ACHN renal, 103%; with CAKI-1 renal, 118%. Also, the growth with A498 renal was 97.6%; with MOLT-4 leukemia, 66%.

Regarding `Cc1cc2ccccc2nc1-c1ccccc1F`, the growth with EKVX NSCLC was 107%; with SN12C renal, 110%; in the experiment with UO-31 renal it was 97.3%; in the experiment on TK-10 renal it was 130%; with ACHN renal, 112%; with CAKI-1 renal, 99%. In addition, the growth is 96.2% in the experiment on A498 renal, 96.9% in the experiment with CCRF-CEM leukemia, 111% with MOLT-4 leukemia and 110% in the experiment with SR leukemia.

Take `CCN(CC)CCOc1nc2cc(OC)c(OC)cc2c2c1-c1ccc(OC)cc1C2=O`: the growth in the experiment on EKVX NSCLC was 98.6%; in the experiment on SN12C renal, 80.7%; in the experiment on UO-31 renal, 47.7%; with TK-10 renal it was 105%; in the experiment on ACHN renal, 56%; with CAKI-1 renal, 35.7%. The growth in the experiment on A498 renal was 96.6%; with CCRF-CEM leukemia, 22.4%; with MOLT-4 leukemia it was 9.28% (active); in the experiment on SR leukemia, -29.6% (active).

For `CCN(CC)CCNc1ccc(CO)c2oc3cc(Cl)ccc3c(=O)c12`, the growth with EKVX NSCLC was 88.7%; in the experiment on SN12C renal, 76.3%; in the experiment with UO-31 renal, 54.4%; with TK-10 renal, 82.7%; in the experiment on ACHN renal it was 60.9%; with CAKI-1 renal, 87.3%. The growth is 50.9% with A498 renal, 66.6% in the experiment on CCRF-CEM leukemia, 62.3% in the experiment with MOLT-4 leukemia and 50.1% in the experiment with SR leukemia.

For the compound `COc1ccc2c(c1)/C(=C\c1c[nH]c3ccc(OC)cc13)C(=O)N2`, the growth is 47.8% in the experiment with EKVX NSCLC; 52.8% with SN12C renal; 46.8% with UO-31 renal; 81.7% in the experiment on TK-10 renal; 39.6% in the experiment on ACHN renal; 21.3% with CAKI-1 renal. The growth in the experiment on A498 renal is 34.6%; in the experiment with CCRF-CEM leukemia, 28.6%; with MOLT-4 leukemia, 11.7%; with SR leukemia, 14.7%.

Regarding `CC(=O)c1cc(Br)ccc1O`, the growth with EKVX NSCLC is 107%; in the experiment with SN12C renal, 120%; in the experiment with UO-31 renal, 98.7%; in the experiment on TK-10 renal, 111%; in the experiment with ACHN renal it was 105%; in the experiment on CAKI-1 renal, 111%. For the same compound, the growth with A498 renal was 106%; with CCRF-CEM leukemia it was 103%; in the experiment on MOLT-4 leukemia it was 101%; in the experiment with SR leukemia, 102%.

In the case of `O=[N+]([O-])c1cccc(-c2ncc(-c3ccc(Cl)cc3Cl)[nH]2)c1`, the growth with EKVX NSCLC was 91.5%; in the experiment with SN12C renal, 80.9%; in the experiment on UO-31 renal, 60.4%; with TK-10 renal it was 20.1%; in the experiment with ACHN renal it was -2.82% (active); in the experiment on CAKI-1 renal, 100%. The values for the growth in the experiment with A498 renal and in the experiment on MOLT-4 leukemia were 104% and 22.1%, respectively.

With `O=C(N/N=C\c1cc(Cl)ccc1[N+](=O)[O-])c1ccco1`, the growth is 106% in the experiment on EKVX NSCLC; 99.8% with SN12C renal; 104% in the experiment on UO-31 renal; 128% with TK-10 renal; 105% with ACHN renal; 89.5% with CAKI-1 renal. Besides, the growth is 102% with CCRF-CEM leukemia and 93.6% in the experiment on MOLT-4 leukemia.

Regarding `CCCCCCCCCCCCCCCCCC(=O)OCCCCCCC`, the growth with EKVX NSCLC is 90.8%; in the experiment with SN12C renal, 105%; in the experiment with UO-31 renal it was 87.6%; with TK-10 renal, 113%; in the experiment with ACHN renal, 107%; in the experiment on CAKI-1 renal it was 88%. In the experiment on CCRF-CEM leukemia, the growth is 85%.

Regarding `COc1ccc(CN2CCC(N3CCCC3=O)c3cc(Cl)ccc32)cc1` (stereo not drawn), the growth in the experiment with EKVX NSCLC was 106%; in the experiment on SN12C renal it was 99.5%; in the experiment on UO-31 renal, 73.6%; with TK-10 renal, 108%; with ACHN renal, 101%; in the experiment with CAKI-1 renal, 114%. For the same compound, the growth with A498 renal was 111%; in the experiment on MOLT-4 leukemia, 83%; in the experiment with SR leukemia it was 84.2%.
